{
  "source": "paper PMC4336329",
  "about": "(PLoS ONE, 2015)",
  "note": "The campaign covered roughly 310,000 compounds. About 14,000 (4.5%) showed an effect of 50% or more. Effects have a minus sign here. This is one part of a sample in which strong results are shown more often than they occur.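 Also: peak tail current of the secondary pulse compared with the same well before compound.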",
  "data": [
    {"target": "human ether-à-go-go-related gene (hERG) potassium channel (human, UniProt Q12809)", "sequence (Q12809 whole entry, looked up)": "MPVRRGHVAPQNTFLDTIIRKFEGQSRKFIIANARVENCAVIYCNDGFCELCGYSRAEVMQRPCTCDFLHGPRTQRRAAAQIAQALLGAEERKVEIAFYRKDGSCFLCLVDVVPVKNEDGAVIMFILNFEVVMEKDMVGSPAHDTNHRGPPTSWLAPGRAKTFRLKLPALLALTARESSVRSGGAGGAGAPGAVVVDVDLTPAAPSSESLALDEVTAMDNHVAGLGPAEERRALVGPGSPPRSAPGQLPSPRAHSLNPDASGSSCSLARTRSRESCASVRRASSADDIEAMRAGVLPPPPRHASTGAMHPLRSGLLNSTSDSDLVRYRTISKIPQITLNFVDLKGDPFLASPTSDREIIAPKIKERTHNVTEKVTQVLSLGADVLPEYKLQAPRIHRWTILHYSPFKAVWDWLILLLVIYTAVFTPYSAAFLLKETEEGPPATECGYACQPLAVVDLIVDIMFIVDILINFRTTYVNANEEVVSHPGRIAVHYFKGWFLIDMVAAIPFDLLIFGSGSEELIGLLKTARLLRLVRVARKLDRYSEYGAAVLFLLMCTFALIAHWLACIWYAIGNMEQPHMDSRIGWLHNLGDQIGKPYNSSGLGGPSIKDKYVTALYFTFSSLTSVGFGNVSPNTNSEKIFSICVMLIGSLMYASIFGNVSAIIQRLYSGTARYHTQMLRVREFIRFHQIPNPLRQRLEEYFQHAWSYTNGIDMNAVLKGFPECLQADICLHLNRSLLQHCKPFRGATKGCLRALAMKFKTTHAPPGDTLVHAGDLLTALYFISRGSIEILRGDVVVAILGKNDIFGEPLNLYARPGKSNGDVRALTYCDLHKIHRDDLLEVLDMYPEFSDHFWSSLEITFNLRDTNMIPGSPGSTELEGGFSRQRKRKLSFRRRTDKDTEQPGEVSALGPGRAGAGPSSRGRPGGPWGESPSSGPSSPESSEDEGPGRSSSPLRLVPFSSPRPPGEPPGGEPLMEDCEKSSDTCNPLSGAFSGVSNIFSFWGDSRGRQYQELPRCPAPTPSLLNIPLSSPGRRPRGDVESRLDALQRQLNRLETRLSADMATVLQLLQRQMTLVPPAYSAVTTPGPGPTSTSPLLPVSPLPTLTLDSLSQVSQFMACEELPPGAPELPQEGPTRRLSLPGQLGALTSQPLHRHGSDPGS", "test": "primary screen, population patch clamp on CHO cells stably expressing hERG; higher = less effect of the substance", "units": {"hERG current change (%, negative = inhibition) at 10uM": "%"}, "values": [
      {"compound": "COC(=O)c1sccc1-n1cc(C#N)c(=O)n(C)c1=O", "hERG current change (%, negative = inhibition) at 10uM": 17.9},
      {"compound": "CNC(=O)COC(=O)c1cc(NC(=O)c2ccco2)c(OC)c(OC)c1", "hERG current change (%, negative = inhibition) at 10uM": 2.4},
      {"compound": "CC1(C)CC2CC(C)(CN2CC(O)c2ccccc2)C1.O=C(O)C(=O)O", "note": "(centres unmarked)", "hERG current change (%, negative = inhibition) at 10uM": -42.5},
      {"compound": "COc1ccccc1N1CCN(C(=O)CCCn2nc(C)c([N+](=O)[O-])c2C)CC1", "hERG current change (%, negative = inhibition) at 10uM": -19.1},
      {"compound": "CCOC(=O)Cn1c(COc2ccccc2OC)[n+](C)c2ccccc21", "hERG current change (%, negative = inhibition) at 10uM": 7.4},
      {"compound": "COc1ccc(CN2CC3CC(C2)c2cccc(=O)n2C3)cc1OC", "note": "(centres unmarked)", "hERG current change (%, negative = inhibition) at 10uM": -5.24},
      {"compound": "CCOc1ccc(N2C(=O)c3ccc(C(=O)OCC(=O)N(CC)C4CCS(=O)(=O)C4)cc3C2=O)cc1", "note": "(centres unmarked)", "hERG current change (%, negative = inhibition) at 10uM": -22.3},
      {"compound": "O=C1CN(C(=O)COC(=O)CNC(=O)c2ccc(Cl)cc2)c2ccccc2N1", "hERG current change (%, negative = inhibition) at 10uM": -6.75},
      {"compound": "COc1ccc2[nH]c(CN3CCC(n4nccc4NC(=O)C4CC4)CC3)c(C)c2c1", "hERG current change (%, negative = inhibition) at 10uM": -63.3},
      {"compound": "N#Cc1nc(-c2ccc(OCc3ccc(Cl)cc3)cc2)oc1NCCCn1ccnc1", "hERG current change (%, negative = inhibition) at 10uM": 5.77},
      {"compound": "COc1ccc(NC(=S)NC(NC(=O)CCl)C(Cl)(Cl)Cl)c([N+](=O)[O-])c1", "note": "(centres unmarked)", "hERG current change (%, negative = inhibition) at 10uM": 17.2},
      {"compound": "Cc1ccc(CN2CCN(Cc3nc4ccccc4nc3C)CC2CCO)cc1", "note": "(centres unmarked)", "hERG current change (%, negative = inhibition) at 10uM": -69.7},
      {"compound": "COc1ccc(N(C2=NCCCS2)S(=O)(=O)c2ccc(C(C)(C)C)cc2)cc1", "hERG current change (%, negative = inhibition) at 10uM": 0.221},
      {"compound": "COc1ccc(/C=C/C(=O)OC(C)CN2CCCCC2)cc1.Cl", "note": "(centres unmarked)", "hERG current change (%, negative = inhibition) at 10uM": -26.2},
      {"compound": "O=c1[nH]c(=O)n(Cc2ccc(F)cc2)c(O)c1C=NCCCn1ccnc1", "hERG current change (%, negative = inhibition) at 10uM": 4.08},
      {"compound": "O=C(NCCN1CCCCC1)Nc1ccc(Br)cc1", "hERG current change (%, negative = inhibition) at 10uM": -52.4},
      {"compound": "CCOC(=O)C1CCCC(NS(=O)(=O)c2ccc(NC(C)=O)cc2)C1", "note": "(centres unmarked)", "hERG current change (%, negative = inhibition) at 10uM": -2.41},
      {"compound": "CCN(CC)C(=O)NC1CC2CCCC(C1)N2Cc1ccccc1", "note": "(centres unmarked)", "hERG current change (%, negative = inhibition) at 10uM": -6.25},
      {"compound": "CC1CN(C(=O)COC(=O)c2ccc(Cl)nc2)CC(C)O1", "note": "(centres unmarked)", "hERG current change (%, negative = inhibition) at 10uM": 6.41},
      {"compound": "O=C(CN1CCN(S(=O)(=O)c2ccc(Br)cc2)CC1)N/N=C/c1cccs1", "hERG current change (%, negative = inhibition) at 10uM": -58.4},
      {"compound": "CCOC(=O)c1cnc(SC)nc1Oc1cccc(NC(=O)c2ccc(C)cc2)c1", "hERG current change (%, negative = inhibition) at 10uM": 11.4},
      {"compound": "CNC(=S)Nc1cccc(S(=O)(=O)NC2=NCCC2)c1", "hERG current change (%, negative = inhibition) at 10uM": -7.6},
      {"compound": "CCOC(=O)N1CCN(C(=O)c2cccn3c(=O)c4cc(Cl)ccc4nc23)CC1", "hERG current change (%, negative = inhibition) at 10uM": -65.7},
      {"compound": "CC(CN1CCOCC1)OC(=O)/C=C/c1ccccc1.Cl", "note": "(centres unmarked)", "hERG current change (%, negative = inhibition) at 10uM": 10.1},
      {"compound": "O=C(N/N=C/c1ccc(Br)s1)Nc1ccccc1", "hERG current change (%, negative = inhibition) at 10uM": 4.13},
      {"compound": "Cc1cc(=O)[nH]c(N2CCN(Cc3ccccc3)CC2)n1", "hERG current change (%, negative = inhibition) at 10uM": -2.95},
      {"compound": "CC1CCN(C(=O)C2CCCN(c3ncnc4c3nc3n4CCCCC3)C2)CC1", "note": "(centres unmarked)", "hERG current change (%, negative = inhibition) at 10uM": -41.5},
      {"compound": "CCN1CCc2c(sc(NC(=O)Cc3ccccc3)c2C(=O)OC)C1.Cl", "hERG current change (%, negative = inhibition) at 10uM": -51.5},
      {"compound": "C=CCn1c(SCC(=O)N2CCN(C(=O)c3ccco3)CC2)nc2sc(CC)cc2c1=O", "hERG current change (%, negative = inhibition) at 10uM": -76.3},
      {"compound": "Cc1ccc(CN2CC(C(=O)N(C)CC(=O)Nc3cccc(F)c3)CC2=O)cc1", "note": "(centres unmarked)", "hERG current change (%, negative = inhibition) at 10uM": -7.16},
      {"compound": "CC1(C)CC(=O)C(C=Nc2cccnc2/N=C/C2=C(O)CC(C)(C)CC2=O)=C(O)C1", "hERG current change (%, negative = inhibition) at 10uM": 14},
      {"compound": "CC(C)[C@H]1CN=C2N(C[C@H](C)NC(=O)CCC3CCCCC3)[C@H](Cc3ccc(O)cc3)CN21", "hERG current change (%, negative = inhibition) at 10uM": -59.7},
      {"compound": "Cl.OCCN1CCN(CC(O)COCCOc2ccc(Br)cc2)CC1", "note": "(centres unmarked)", "hERG current change (%, negative = inhibition) at 10uM": -20.2},
      {"compound": "CCN1CCN(CCCNC(=O)Cn2nc(C)n3nc(-c4ccccc4)cc3c2=O)CC1", "hERG current change (%, negative = inhibition) at 10uM": -11.1},
      {"compound": "CCC1C(=O)C(CC)C(c2ccccc2)NC1c1ccccc1", "note": "(centres unmarked)", "hERG current change (%, negative = inhibition) at 10uM": 11.9},
      {"compound": "NC(=O)c1ccccc1NC(=O)C1CCCO1", "note": "(centres unmarked)", "hERG current change (%, negative = inhibition) at 10uM": 8.51},
      {"compound": "COc1ccc(-c2csc(N(CCCN(C)C)C(=O)c3ccc(C)cc3)n2)cc1.Cl", "hERG current change (%, negative = inhibition) at 10uM": -68.2},
      {"compound": "COc1ccccc1OCC(=O)Nc1cc(S(=O)(=O)N2CCCCC2)ccc1N1CCCCC1", "hERG current change (%, negative = inhibition) at 10uM": 2.21},
      {"compound": "O=C(NCc1cccc(Cl)c1)C1CCC(=O)N(CCN2CCOCC2)C1", "note": "(centres unmarked)", "hERG current change (%, negative = inhibition) at 10uM": 20.5},
      {"compound": "O=C(NNC(=O)c1ccc(-n2cncn2)c([N+](=O)[O-])c1)c1ccc(Cl)cc1", "hERG current change (%, negative = inhibition) at 10uM": -9.94},
      {"compound": "CC(Cc1ccccc1Sc1ccccc1O)N(C)C.Cl", "note": "(centres unmarked)", "hERG current change (%, negative = inhibition) at 10uM": -18.9}
    ]}
  ]
}
